Columns and labels:
Assay in all cases: DAPPL (digital affinity profiling via proximity ligation, sequencing); 10 mM Tris-HCl pH 7.5, 50 mM NaCl, 1 mM DTT, 4% glycerol, room temperature, 30 min; GST-TFs on glutathione beads, 16-mer random dsDNA library, 0.1% formaldehyde crosslink after washing; high values mean tight binding
FEV = biological target: T1, FEV (Homo sapiens, UniProt Q99581 1-238); conditions: protein: recombinant; tags: N-terminal GST; dsDNA, one strand shown
T1 sequence: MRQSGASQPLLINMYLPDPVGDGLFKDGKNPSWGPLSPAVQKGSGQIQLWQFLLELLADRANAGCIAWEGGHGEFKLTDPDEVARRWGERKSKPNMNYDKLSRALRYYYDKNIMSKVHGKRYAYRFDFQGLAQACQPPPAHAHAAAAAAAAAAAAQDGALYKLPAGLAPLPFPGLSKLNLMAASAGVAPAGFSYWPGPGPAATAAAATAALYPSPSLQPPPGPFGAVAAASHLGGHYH
How it was run: (§1)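 Pools of DNA-barcoded human transcription factors, expressed in yeast as GST fusions on glutathione beads and combined with a tag-only sample, were incubated with 200 nmole of a 16-mer random double-stranded DNA library. Incubation took 30 min at room temperature in Tris/NaCl/DTT/glycerol buffer and was followed by washing, 0.1% formaldehyde crosslinking, proximity ligation (BsaI/T4 ligase, 1 h, 37 °C), PCR amplification and sequencing on an Illumina NextSeq500. Binding signal is the ratio of a hexamer's read frequency for a factor to its frequency for the tag-only sample.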

ETV5 = ETV5 (Homo sapiens, UniProt P41161 1-510); conditions: protein: recombinant; tags: N-terminal GST; dsDNA, one strand shown
How it was run: as §1

HSF1 = HSF1 (Homo sapiens, UniProt Q00613 1-529); conditions: protein: recombinant; tags: N-terminal GST; chain copies: 3; dsDNA, one strand shown
How it was run: as §1

SPIC = biological target: T2, SPIC (Homo sapiens, UniProt Q8N5J4 1-248); conditions: protein: recombinant; tags: N-terminal GST; dsDNA, one strand shown
T2 sequence: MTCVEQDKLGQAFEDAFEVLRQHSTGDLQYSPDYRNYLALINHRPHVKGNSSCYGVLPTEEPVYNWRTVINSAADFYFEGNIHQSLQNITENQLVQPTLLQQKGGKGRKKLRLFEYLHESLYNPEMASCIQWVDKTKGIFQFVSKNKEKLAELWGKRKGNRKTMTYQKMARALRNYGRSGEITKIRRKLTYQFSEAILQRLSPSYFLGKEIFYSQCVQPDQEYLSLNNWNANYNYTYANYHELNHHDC
How it was run: as §1

ELF4 = ELF4 (Homo sapiens, UniProt Q99607 1-663); conditions: protein: recombinant; tags: N-terminal GST; dsDNA, one strand shown
How it was run: as §1

ELK4 = biological target: T3, ELK4 (Homo sapiens, UniProt P28324-2 1-405); conditions: protein: recombinant; tags: N-terminal GST; dsDNA, one strand shown
T3 sequence: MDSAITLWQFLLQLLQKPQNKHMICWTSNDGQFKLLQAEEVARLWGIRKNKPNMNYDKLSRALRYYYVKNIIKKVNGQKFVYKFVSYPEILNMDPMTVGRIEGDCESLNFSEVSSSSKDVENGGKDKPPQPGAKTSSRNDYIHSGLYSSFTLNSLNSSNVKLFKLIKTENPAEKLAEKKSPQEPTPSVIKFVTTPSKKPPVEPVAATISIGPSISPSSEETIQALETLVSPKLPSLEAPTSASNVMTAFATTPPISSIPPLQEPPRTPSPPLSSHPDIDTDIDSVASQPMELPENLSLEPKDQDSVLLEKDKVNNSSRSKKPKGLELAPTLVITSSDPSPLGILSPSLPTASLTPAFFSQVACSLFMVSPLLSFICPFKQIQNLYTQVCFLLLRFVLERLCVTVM
How it was run: as §1

ETV2 = biological target: T4, ETV2 (Homo sapiens, UniProt O00321 1-342); conditions: protein: recombinant; tags: N-terminal GST; dsDNA, one strand shown
T4 sequence: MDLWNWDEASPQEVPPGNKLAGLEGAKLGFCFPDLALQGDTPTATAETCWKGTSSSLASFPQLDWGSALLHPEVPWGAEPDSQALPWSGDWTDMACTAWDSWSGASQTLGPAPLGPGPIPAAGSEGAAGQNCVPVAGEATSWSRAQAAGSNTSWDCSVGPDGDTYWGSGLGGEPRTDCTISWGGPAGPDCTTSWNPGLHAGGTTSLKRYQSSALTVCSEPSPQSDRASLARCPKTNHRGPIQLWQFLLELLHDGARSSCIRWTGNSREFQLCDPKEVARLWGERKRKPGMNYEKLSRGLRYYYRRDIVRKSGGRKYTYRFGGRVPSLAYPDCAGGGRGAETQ
How it was run: as §1

ELF3 = biological target: T5, ELF3 (Homo sapiens, UniProt P78545 1-371); conditions: protein: recombinant; tags: N-terminal GST; dsDNA, one strand shown
T5 sequence: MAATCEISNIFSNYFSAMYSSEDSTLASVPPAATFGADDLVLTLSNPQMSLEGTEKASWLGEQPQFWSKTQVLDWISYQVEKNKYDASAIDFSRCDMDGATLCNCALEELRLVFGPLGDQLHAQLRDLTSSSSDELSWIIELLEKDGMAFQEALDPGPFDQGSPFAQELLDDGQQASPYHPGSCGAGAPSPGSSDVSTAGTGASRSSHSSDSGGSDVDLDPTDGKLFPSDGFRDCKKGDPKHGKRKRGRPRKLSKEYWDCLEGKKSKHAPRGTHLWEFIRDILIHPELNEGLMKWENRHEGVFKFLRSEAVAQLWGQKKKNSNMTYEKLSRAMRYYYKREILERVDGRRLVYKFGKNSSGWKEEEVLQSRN
How it was run: as §1

CRX = CRX (Homo sapiens, UniProt O43186 1-299); conditions: protein: recombinant; tags: N-terminal GST; dsDNA, one strand shown
How it was run: as §1

ETV1 = ETV1 (Homo sapiens, UniProt P50549 1-477); conditions: protein: recombinant; tags: N-terminal GST; dsDNA, one strand shown
How it was run: as §1

ERF = biological target: T6, ERF (Homo sapiens, UniProt P50548 1-548); conditions: protein: recombinant; tags: N-terminal GST; dsDNA, one strand shown
T6 sequence: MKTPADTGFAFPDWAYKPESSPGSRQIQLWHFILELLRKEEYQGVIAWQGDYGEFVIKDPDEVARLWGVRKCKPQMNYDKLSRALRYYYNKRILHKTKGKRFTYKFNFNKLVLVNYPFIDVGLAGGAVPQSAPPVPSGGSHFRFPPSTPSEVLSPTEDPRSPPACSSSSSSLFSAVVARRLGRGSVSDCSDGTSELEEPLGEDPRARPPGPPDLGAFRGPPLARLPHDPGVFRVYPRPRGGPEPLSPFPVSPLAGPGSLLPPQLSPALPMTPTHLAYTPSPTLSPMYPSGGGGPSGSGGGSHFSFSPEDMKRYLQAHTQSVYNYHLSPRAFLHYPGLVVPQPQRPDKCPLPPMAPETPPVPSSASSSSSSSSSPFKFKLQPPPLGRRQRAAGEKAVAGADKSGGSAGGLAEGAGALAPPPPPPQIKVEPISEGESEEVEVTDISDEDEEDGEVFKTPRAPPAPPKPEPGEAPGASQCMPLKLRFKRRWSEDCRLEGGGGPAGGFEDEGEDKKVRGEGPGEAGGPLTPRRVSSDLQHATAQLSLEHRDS
How it was run: as §1

ETV3L = biological target: T7, ETV3L (Homo sapiens, UniProt Q6ZN32 1-361); conditions: protein: recombinant; tags: N-terminal GST; dsDNA, one strand shown
T7 sequence: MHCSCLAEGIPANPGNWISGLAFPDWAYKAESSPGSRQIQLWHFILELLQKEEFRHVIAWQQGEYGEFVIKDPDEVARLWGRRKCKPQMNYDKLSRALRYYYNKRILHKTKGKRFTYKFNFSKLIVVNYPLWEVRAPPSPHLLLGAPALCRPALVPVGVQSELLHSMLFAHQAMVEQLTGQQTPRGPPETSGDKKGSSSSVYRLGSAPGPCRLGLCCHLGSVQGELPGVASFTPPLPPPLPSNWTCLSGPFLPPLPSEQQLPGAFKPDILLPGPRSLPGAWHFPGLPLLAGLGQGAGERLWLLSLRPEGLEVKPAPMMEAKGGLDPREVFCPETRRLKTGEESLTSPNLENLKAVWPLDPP
How it was run: as §1

ETS2 = biological target: T8, ETS2 (Homo sapiens, UniProt P15036 1-469); conditions: protein: recombinant; tags: N-terminal GST; dsDNA, one strand shown
T8 sequence: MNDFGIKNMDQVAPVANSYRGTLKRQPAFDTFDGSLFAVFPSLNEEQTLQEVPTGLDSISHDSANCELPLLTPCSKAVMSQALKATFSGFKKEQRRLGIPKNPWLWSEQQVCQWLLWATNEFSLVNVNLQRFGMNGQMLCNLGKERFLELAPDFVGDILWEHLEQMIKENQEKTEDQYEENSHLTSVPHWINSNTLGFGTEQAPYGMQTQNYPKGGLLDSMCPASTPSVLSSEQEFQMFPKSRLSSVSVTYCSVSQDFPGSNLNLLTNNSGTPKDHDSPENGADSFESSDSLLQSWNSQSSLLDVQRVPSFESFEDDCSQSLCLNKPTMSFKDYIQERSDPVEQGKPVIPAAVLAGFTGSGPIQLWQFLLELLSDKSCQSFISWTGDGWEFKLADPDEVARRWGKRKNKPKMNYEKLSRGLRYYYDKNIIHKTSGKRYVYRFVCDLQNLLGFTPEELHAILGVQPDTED
How it was run: as §1

SPDEF = biological target: T9, SPDEF (Homo sapiens, UniProt O95238 1-335); conditions: protein: recombinant; tags: N-terminal GST; dsDNA, one strand shown
T9 sequence: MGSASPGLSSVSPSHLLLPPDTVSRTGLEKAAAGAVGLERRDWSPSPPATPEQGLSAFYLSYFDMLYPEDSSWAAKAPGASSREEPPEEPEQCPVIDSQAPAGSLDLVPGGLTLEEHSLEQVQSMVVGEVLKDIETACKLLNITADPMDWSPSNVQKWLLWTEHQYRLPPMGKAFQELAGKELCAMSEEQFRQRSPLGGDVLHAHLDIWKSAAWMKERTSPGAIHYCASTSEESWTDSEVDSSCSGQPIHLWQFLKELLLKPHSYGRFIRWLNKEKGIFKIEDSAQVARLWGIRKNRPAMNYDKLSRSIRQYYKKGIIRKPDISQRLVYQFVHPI
How it was run: as §1

ETV7 = biological target: T10, ETV7 (Homo sapiens, UniProt Q9Y603 1-341); conditions: protein: recombinant; tags: N-terminal GST; dsDNA, one strand shown
T10 sequence: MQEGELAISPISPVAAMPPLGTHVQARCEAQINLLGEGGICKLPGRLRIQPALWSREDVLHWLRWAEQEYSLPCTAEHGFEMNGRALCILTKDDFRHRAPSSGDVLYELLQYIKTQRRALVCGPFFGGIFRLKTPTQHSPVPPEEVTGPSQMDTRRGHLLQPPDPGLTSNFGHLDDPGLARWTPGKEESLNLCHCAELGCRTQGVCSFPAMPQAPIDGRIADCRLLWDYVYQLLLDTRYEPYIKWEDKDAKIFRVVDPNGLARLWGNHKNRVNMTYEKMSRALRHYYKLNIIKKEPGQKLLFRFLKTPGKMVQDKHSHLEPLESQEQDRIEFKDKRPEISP
How it was run: as §1

ELF5 = biological target: T11, ELF5 (Homo sapiens, UniProt Q9UKW6-2 1-255); conditions: protein: recombinant; tags: N-terminal GST; dsDNA, one strand shown
T11 sequence: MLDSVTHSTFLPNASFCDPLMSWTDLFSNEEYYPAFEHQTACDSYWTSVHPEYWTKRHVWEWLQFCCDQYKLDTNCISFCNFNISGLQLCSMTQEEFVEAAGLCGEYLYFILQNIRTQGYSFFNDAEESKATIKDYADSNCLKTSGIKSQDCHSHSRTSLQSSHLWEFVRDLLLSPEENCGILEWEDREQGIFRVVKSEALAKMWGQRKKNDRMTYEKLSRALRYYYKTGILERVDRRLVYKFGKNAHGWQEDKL
How it was run: as §1

ETV3 = biological target: T12, ETV3 (Homo sapiens, UniProt P41162-2 1-143); conditions: protein: recombinant; tags: N-terminal GST; dsDNA, one strand shown
T12 sequence: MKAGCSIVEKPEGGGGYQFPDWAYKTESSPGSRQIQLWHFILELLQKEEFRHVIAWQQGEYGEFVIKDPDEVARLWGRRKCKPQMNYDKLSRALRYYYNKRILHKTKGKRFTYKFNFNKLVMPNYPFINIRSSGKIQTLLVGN
How it was run: as §1

ETV6 = ETV6 (Homo sapiens, UniProt P41212 1-452); conditions: protein: recombinant; tags: N-terminal GST; dsDNA, one strand shown
How it was run: as §1

HSF1, sequence (Q00613 whole entry): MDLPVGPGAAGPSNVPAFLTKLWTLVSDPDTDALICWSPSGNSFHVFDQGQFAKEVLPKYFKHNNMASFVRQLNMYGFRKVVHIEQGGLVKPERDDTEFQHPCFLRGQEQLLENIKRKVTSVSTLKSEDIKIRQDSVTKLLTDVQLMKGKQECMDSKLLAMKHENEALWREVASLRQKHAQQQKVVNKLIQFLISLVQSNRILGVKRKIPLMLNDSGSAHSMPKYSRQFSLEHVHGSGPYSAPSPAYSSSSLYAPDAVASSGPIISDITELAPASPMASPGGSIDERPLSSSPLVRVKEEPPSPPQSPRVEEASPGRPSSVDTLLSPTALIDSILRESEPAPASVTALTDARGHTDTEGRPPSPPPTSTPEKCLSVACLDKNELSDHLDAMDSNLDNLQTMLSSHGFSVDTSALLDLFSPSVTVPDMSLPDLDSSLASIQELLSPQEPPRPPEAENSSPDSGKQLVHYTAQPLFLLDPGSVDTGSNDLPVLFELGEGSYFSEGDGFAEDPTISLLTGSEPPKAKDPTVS
CRX, sequence (O43186 whole entry): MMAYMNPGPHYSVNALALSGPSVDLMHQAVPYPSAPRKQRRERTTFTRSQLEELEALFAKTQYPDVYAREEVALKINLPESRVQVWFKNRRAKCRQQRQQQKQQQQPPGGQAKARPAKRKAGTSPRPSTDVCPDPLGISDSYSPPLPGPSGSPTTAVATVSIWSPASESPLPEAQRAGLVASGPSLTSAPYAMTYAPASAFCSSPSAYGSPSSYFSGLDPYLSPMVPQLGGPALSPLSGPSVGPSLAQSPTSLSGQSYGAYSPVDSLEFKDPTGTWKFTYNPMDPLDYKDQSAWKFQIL
ELF4, sequence (Q99607 whole entry): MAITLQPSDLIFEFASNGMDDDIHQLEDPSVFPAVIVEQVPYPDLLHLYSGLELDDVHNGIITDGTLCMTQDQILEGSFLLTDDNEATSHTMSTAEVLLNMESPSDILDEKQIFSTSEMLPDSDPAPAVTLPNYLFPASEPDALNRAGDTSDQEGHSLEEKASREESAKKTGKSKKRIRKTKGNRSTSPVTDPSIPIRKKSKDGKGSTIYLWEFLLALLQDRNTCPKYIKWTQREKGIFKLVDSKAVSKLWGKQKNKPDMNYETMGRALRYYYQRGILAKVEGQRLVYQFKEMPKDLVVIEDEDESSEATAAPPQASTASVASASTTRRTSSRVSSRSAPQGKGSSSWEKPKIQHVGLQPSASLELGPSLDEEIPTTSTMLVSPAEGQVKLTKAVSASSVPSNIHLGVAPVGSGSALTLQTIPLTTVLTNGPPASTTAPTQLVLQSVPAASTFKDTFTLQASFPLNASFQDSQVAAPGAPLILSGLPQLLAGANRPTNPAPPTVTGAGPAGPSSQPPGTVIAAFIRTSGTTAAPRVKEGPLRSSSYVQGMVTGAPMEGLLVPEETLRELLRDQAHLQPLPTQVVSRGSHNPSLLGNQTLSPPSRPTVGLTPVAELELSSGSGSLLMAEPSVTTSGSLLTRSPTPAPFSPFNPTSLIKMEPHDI
ETV5, sequence (P41161 whole entry): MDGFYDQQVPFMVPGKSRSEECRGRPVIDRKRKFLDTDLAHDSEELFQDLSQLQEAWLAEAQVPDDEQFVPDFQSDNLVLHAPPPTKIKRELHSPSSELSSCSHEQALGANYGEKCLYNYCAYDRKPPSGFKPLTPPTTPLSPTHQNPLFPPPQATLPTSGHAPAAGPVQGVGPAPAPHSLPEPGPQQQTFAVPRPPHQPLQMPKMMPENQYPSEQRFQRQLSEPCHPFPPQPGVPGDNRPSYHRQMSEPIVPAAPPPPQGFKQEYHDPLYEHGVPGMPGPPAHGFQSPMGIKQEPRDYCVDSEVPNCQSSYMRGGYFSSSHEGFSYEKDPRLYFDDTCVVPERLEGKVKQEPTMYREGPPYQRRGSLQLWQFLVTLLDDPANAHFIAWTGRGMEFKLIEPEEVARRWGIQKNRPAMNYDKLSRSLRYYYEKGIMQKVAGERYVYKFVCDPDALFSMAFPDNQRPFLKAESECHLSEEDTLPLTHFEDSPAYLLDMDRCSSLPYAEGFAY
ETV1, sequence (P50549 whole entry): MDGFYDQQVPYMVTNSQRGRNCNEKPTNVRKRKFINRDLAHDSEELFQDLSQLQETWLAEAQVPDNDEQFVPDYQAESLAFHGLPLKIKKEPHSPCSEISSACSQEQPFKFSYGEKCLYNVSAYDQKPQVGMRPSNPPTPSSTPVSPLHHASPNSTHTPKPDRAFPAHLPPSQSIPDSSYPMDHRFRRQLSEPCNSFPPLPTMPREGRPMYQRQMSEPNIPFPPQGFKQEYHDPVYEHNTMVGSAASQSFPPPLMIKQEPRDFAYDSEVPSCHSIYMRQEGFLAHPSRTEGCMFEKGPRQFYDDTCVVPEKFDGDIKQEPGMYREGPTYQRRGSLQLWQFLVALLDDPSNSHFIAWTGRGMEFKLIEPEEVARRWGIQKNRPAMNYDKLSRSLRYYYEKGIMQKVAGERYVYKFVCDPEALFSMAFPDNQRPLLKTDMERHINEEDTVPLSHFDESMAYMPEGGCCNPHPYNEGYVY
ETV6, sequence (P41212 whole entry): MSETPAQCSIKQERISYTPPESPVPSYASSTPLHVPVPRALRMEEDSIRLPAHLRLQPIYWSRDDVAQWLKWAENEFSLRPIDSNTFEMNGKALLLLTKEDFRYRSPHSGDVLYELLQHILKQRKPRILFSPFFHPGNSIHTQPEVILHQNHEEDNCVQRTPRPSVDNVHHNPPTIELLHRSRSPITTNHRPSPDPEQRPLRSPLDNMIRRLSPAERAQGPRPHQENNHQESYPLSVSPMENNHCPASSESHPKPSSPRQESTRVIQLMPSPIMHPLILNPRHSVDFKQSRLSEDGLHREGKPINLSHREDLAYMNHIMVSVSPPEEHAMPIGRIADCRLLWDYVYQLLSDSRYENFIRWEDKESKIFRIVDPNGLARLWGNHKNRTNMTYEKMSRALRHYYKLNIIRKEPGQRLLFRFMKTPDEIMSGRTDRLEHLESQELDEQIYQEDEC

## TTGACT
FEV
  binding signal: 1.15 fold enrichment (6-mer frequency, TF over GST control)
ETV5
  binding signal: 1.13 fold enrichment (6-mer frequency, TF over GST control)
HSF1
  binding signal: 1.12 fold enrichment (6-mer frequency, TF over GST control)
SPIC
  binding signal: 1.15 fold enrichment (6-mer frequency, TF over GST control)
ELF4
  binding signal: 1.21 fold enrichment (6-mer frequency, TF over GST control)
ELK4
  binding signal: 1.3 fold enrichment (6-mer frequency, TF over GST control)
ETV2
  binding signal: 1.27 fold enrichment (6-mer frequency, TF over GST control)
ELF3
  binding signal: 1.15 fold enrichment (6-mer frequency, TF over GST control)
CRX
  binding signal: 1.09 fold enrichment (6-mer frequency, TF over GST control)
ETV1
  binding signal: 1.18 fold enrichment (6-mer frequency, TF over GST control)
ERF
  binding signal: 1.18 fold enrichment (6-mer frequency, TF over GST control)
ETV3L
  binding signal: 1.09 fold enrichment (6-mer frequency, TF over GST control)
ETS2
  binding signal: 1.14 fold enrichment (6-mer frequency, TF over GST control)
SPDEF
  binding signal: 1.15 fold enrichment (6-mer frequency, TF over GST control)
ETV7
  binding signal: 1.22 fold enrichment (6-mer frequency, TF over GST control)
ELF5
  binding signal: 1.08 fold enrichment (6-mer frequency, TF over GST control)
ETV3
  binding signal: 1.15 fold enrichment (6-mer frequency, TF over GST control)
ETV6
  binding signal: 1.24 fold enrichment (6-mer frequency, TF over GST control)

From PMC7862700, “An all-to-all approach to the identification of sequence-specific readers for epigenetic DNA modifications on cytosine”
